Data on 40 molecules can be found in PubChem BioAssay (EPA / NIEHS).

Records with an inconclusive call do not appear. Calls of active or inactive are those of the source. The calls were made as follows: active = hit-call score of the fitted dose curve at least 0.9, where 1 is the maximum; inconclusive = response in the unintended direction; inactive = score below 0.9.

One may read the AC50 as the midpoint of the concentration-response curve, whichever way the signal moves.

Cytochrome P450 3A4 (Homo sapiens), sequence (P08684 whole entry, looked up): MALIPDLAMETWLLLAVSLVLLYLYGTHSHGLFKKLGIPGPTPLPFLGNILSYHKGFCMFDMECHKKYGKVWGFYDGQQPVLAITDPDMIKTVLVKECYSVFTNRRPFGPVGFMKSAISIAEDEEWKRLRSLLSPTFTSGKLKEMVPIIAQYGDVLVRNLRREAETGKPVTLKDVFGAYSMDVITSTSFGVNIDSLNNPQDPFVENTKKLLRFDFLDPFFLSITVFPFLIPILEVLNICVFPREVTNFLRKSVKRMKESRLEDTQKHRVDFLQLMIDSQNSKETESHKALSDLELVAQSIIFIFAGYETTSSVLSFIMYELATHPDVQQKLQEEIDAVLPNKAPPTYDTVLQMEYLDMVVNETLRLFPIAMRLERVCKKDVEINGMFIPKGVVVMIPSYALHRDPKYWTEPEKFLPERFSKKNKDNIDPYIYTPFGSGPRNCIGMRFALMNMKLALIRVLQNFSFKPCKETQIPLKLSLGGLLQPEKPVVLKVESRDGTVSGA

Read-out in this experiment: Cytochrome P450 3A4 (Homo sapiens) (UniProt P08684)
In words: CLD_CYP3A4_6hr: CellzDirect (CLD) Gene Expression Assay for xenobiotic metabolism (CYP3A4) at 6 hours (AID 2283680). How it is done: CLD_6hr is a cell-based, multiplexed-readout assay that uses hepatocyte, a human liver primary cell, with measurements taken at 6 hours after chemical dosing in a 96-well plate.CLD_CYP3A4_6hr is one of 16 assay component(s) measured or calculated from the CLD_6hr assay. It is designed to make measurements of mRNA induction, a form of inducible reporter, as detected with chemiluminescence signals by Quantitative Nuclease Protection Assay (qNPA) technology.Data from the assay component CLD_CYP3A4_6hr was analyzed at the endpoint, CLD_CYP3A4_6hr, in the positive analysis fitting direction relative to DMSO as the negative control and baseline of activity. Using a type of inducible reporter, gain-of-signal activity can be used to understand changes in the reporter gene as they relate to the gene CYP3A4. Furthermore, this assay endpoint can be referred to as a primary readout. To generalize the intended target to other relatable targets, this assay endpoint is annotated to the cyp intended target family, where subfamily is xenobiotic metabolism.
Human hepatocyte cultures were treated daily for two consecutive days with fresh dosing solutions containing appropriate concentrations of the 320 ToxCast chemicals (chemical identities were blinded to CellzDirect and other ToxCast collaborators), vehicle control (0.2% DMSO), and positive control inducers as summarized in Table 1. Due to the large number of treatment groups and chemicals examined, the ToxCast chemicals were divided into two groups (spanning two independent cultures of hepatocytes from separate donor preparations (Hu778: ToxCast plates 1 and 2; Hu776: ToxCast plates 3 and 4). Each preparation of human hepatocyte cultures was treated with respective vehicle control, medium only control, set of six positive controls/reference chemicals for the five hepatic receptor pathways, and a subset of eight of the ToxCast chemicals (indoxacarb, pyrithiobac-sodium, norflurazon, cyhalofop-butyl, methomyl, thiram, acetochlor, and propiconazole). These replicate data, coupled with internal replicates designed within the blinded ToxCast chemical library, provided additional data to evaluate interindividual differences between hepatocyte preparations and their potential impact on chemical profiles.Cell morphology and integrity were evaluated using phase-contrast microscopy as an indicator of hepatocyte cell health (Tyson & Green, 1987). Cultures for each treatment group (i.e., media, vehicle [0.2% DMSO], positive control inducers [multiple concentrations], and the ToxCast chemicals [multiple concentrations]) were observed and cell morphology was assessed relative to vehicle control cultures at each harvest time point (0, 6, 24, or 48 h). […] Images were evaluated at the conclusion of the study to assess changes in cell integrity and account for the effects of chemical exposure on uncharacteristic changes in concentration-dependent gene expression profiles. The results from these determinations of apparent cytotoxicity were annotated (yes/no) alongside the corresponding qNPA data for reference.At the conclusion of each treatment period, hepatocyte cultures (96-well) were washed with 1 volume of HBSS, lysed by addition of 25 ul ArrayPlate lysis buffer (HTG, Tucson, AZ), and 70 ul/well of Denaturation Oil, denatured by incubation at 95C for 10 min, and frozen at approximately -70C until analysis by nuclease protection assay (qNPA) (Roberts et al., 2007). For qNPA analysis, cell lysates were thawed at 50C for approximately 30 min, qNPA probes were added, and samples were incubated at 95C for 10 min to begin the detection process by denaturing the target RNA, dissociating the duplexes and secondary structure hybridization. At the conclusion of the hybridization period, S1 nuclease reagent was added to each sample to digest all nonprotected nucleotides at 50C for 60-90 min. […]
For the molecule `CCOP(=S)(OCC)SCCSCC`, the call was inactive. For the molecule `CCOP(=S)(OCC)Oc1ccc([N+](=O)[O-])cc1`, the AC50 is 2.2 µM (active). As to `CCCSP(=O)(OCC)SCCC`, the call was inactive.

Consider `COc1ccc(C(=CC(=O)N2CCOCC2)c2ccc(Cl)cc2)cc1OC`, for which the concentration at half-maximal activity (AC50) was 2.29 µM (active). On the same count and under the same terms, the same measure for `CCCSP(=O)(OCC)Oc1ccc(Br)cc1Cl` (stereo not given): 3.52 µM (active). Turning to `CN(C)NC(=O)CCC(=O)O`, the call was inactive.

For `CCc1cnc(C2=NC(C)(C(C)C)C(=O)N2)c(C(=O)O)c1` (stereo not given), the outcome was inactive.

Consider `O=c1ccc(=O)[nH][nH]1`, for which the outcome was inactive.

For the molecule `CCOP(=S)(Oc1cnc(C(C)(C)C)nc1)OC(C)C` (stereo not given), the AC50 is 1.89 µM (active).

As to `COP(=O)(NC(C)=O)SC` (stereo not given), the molecule was classed as inactive. Consider `CC(COc1ccc(Oc2ccccc2)cc1)Oc1ccccn1` (stereo not given), for which the AC50 is 20 µM (active). For the molecule `CCCCOC(=O)c1ccccc1C(=O)O`, the molecule was classed as inactive.

Consider `CCOP(=S)(OCC)Oc1ccc2c(C)c(Cl)c(=O)oc2c1`, for which the molecule was called inactive. For the molecule `O=[N+]([O-])c1cc(C(F)(F)F)c(Cl)c([N+](=O)[O-])c1Nc1ncc(C(F)(F)F)cc1Cl`, the result was inactive. For the molecule `Nc1c(Cl)cc([N+](=O)[O-])cc1Cl`, the call was inactive.

For `CON=C(C(=O)OC)c1ccccc1CON=C(C)c1cccc(C(F)(F)F)c1`, the outcome was inactive. Same read-out and setting: the same measure for `CC(C)=CC1C(C(=O)OCN2C(=O)C3=C(CCCC3)C2=O)C1(C)C` (stereo not given): “inactive”; for `CSc1nc(NC(C)C)nc(NC(C)C)n1`: “inactive”. In the case of `C#CCC1=C(C)C(OC(=O)C2C(C=C(C)C)C2(C)C)CC1=O` (stereo not given), the AC50 is 2.84 µM (active). As for `CC(C)[C@H](C(=O)O[C@H](C#N)c1cccc(Oc2ccccc2)c1)c1ccc(Cl)cc1`, the result was inactive. Turning to `CNc1cnn(-c2cccc(C(F)(F)F)c2)c(=O)c1Cl`, the molecule was called inactive. With `CNC(=O)Oc1cccc2c1OC(C)(C)O2`, the result was inactive.

Regarding `CCCOCC(=Nc1ccc(Cl)cc1C(F)(F)F)n1ccnc1`, the molecule was called inactive. `CNC(=O)ON=C(SC)C(=O)N(C)C`: the molecule was classed as inactive. Consider `Cc1cc(C2CC2)nc(Nc2ccccc2)n1`, for which the outcome was inactive. Turning to `CC[C@H](C)[C@H]1O[C@]2(C=C[C@@H]1C)C[C@@H]1C[C@@H](C/C=C(\C)[C@@H](O[C@H]3C[C@H](OC)[C@@H](O[C@H]4C[C@H](OC)[C@@H](NC)[C@H](C)O4)[C@H](C)O3)[C@@H](C)/C=C/C=C3\CO[C@@H]4[C@H](O)C(C)=C[C@@H](C(=O)O1)[C@]34O)O2`, the call was inactive. Still for that read-out and setting: the same measure for `Cc1ccn2nc(S(=O)(=O)Nc3c(F)cccc3F)nc2n1`: “inactive”. As for `CCc1cccc(C)c1N(C(=O)CCl)C(C)COC` (stereo not given), the AC50 was 0.477 µM (active). `CCOP(=O)(SC(C)CC)N1CCSC1=O` (stereo not given): the AC50 was 8.82 µM (active). `S=C1NCCN1`: the molecule was called inactive. Still for that read-out and setting: the same measure for `C[N+]1(C)CCCCC1`: “inactive”; for `CCOP(=S)(OCC)Oc1cc(C)nc(C(C)C)n1`: “inactive”.

For `CCOP(=S)(OCC)OC(Cl)C(Cl)(Cl)Cl` (stereo not given), the AC50 is 10.5 µM (active). For `CCCCN(CC)c1c([N+](=O)[O-])cc(C(F)(F)F)cc1[N+](=O)[O-]`, the result was inactive. Take `CCNc1nc(Cl)nc(NC(C)(C)C#N)n1`: the result was inactive. As to `CC1(C(=O)Nc2ccc(O)c(Cl)c2Cl)CCCCC1`, the molecule was called inactive.

On to `CCOP(=O)(NC(C)C)Oc1ccc(SC)c(C)c1` (stereo not given), for which the molecule was called inactive. Consider `CCOP(=O)(OCC)Oc1cc(C)nc(C(C)C)n1`, for which the molecule was called inactive.

As to `CCCCOC(=O)[C@@H](C)Oc1ccc(Oc2ccc(C#N)cc2F)cc1`, the result was inactive. Take `CN(C)C(=O)Nc1cccc(C(F)(F)F)c1`: the call was inactive.
